From PubChem BioAssay (NCATS)
Where “and” joins values, the source holds several entries; their conditions need not be identical. Identical values can stand only once. Results filed as inconclusive are left out. Some structures have more than one record in an assay (separate samples or runs), and their calls can disagree. Calls of active or inactive are those of the source. Calls come from the whole dose curve; as a rule, active = well fitted curve in the direction sought with a large enough effect; inconclusive = small, poorly fitted or top-dose-only effect, or another doubt; inactive = no such curve, though single readings can be large; an effect the other way counts as inactive or inconclusive.

Test: Viability qHTS for spleen associated tyrosine kinase inhibitor (SYKi) drug resistant MV4-11 cells (AID 1963824); note: nearly all actives have a fitted effect of over 35% in size
Details: SYKi-resistant MV4-11 viability, CellTiter-Glo, 72 h; series mostly up to 45 µM
Procedure, shortened: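 SYK inhibitor-resistant MV4-11 AML cells, 500 per well, added to predispensed compounds and incubated 72 hr at 37 C, 5% CO2. Viability measured by CellTiter-Glo luminescence after 10 min at room temperature.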
Potency is the fitted concentration of half-maximal effect.

Compound	Potency
COc1cc(C(=S)N2CCOCC2)cc(OC)c1OC	inactive
CO/N=C(\C(=O)O)c1csc(NC(=O)CCl)n1	inactive
CC(C)C[C@@H](N)C(=O)O	inactive
C1=C/COCc2cc(ccc2OCCN2CCCC2)Nc2nccc(n2)-c2cccc(c2)COC/1	inactive and 130 nM (active)
CCCCOCCOC(=O)c1cccnc1	inactive
COc1ccc(CCN2CCC(Nc3nc4ccccc4n3Cc3ccc(F)cc3)CC2)cc1	8.41 µM (active)
CN(C)C/C=C/C(=O)Nc1cc2c(Nc3ccc(F)c(Cl)c3)ncnc2cc1O[C@H]1CCOC1	1.86 µM (active)
CC1=C(/C=C/C(C)=C/C=C/C(C)=C/C(=O)O)C(C)(C)CCC1	1.06 µM (active) and 468 nM (active)
C=CC(=O)N1CCC[C@@H](n2nc(-c3ccc(Oc4ccccc4)cc3)c3c(N)ncnc32)C1	1.3 µM (active) and 1.18 µM (active)
CC[C@@H]1[C@H](F)C(=O)N[C@@H]1COc1nccc2cc(C(N)=O)c(OC)cc12	14.8 µM (active)
CN(C)C/C=C/C(=O)Nc1cccc(C(=O)Nc2cccc(Nc3ncc(Cl)c(-c4c[nH]c5ccccc45)n3)c2)c1	0.0037 µM (active)
C=CC(=O)Nc1cccc(Nc2nc(Nc3ccc(OCCOC)cc3)ncc2F)c1	0.651 µM (active)
COc1ccc(Cc2cnc(N)nc2N)cc1OC	inactive
CCCCCCCCCCCCCCCC[N+](C)(C)CC	0.668 µM (active)
OC1(c2ccc(Cl)c(C(F)(F)F)c2)CCN(CCCC(c2ccc(F)cc2)c2ccc(F)cc2)CC1	2.99 µM (active) and 3.26 µM (active)
C[C@]12CCCN1CC1=NNC(=O)c3cc(F)cc4[nH]c2c1c34	6.61 µM (active)

Compound	Potency
CCNC(=O)NCc1cccc(Cl)c1	inactive
C=C1[C@H](OC(=O)/C=C(\C)CC)C[C@@H](C(C)C)[C@@H]2[C@H]([C@@H](C)OC(C)=O)C(=O)C[C@@H]12	13.2 µM (active)
COC(=O)c1cc(Cl)c(NC(C)=O)cc1OC	inactive
COc1cc(OC)c(/C=C/S(=O)(=O)Cc2ccc(OC)c(NCC(=O)O)c2)c(OC)c1	51.7 nM (active) and 118 nM (active)
O=C(CCc1ccc(O)cc1)c1c(O)cc(O)cc1O[C@@H]1O[C@H](CO)[C@@H](O)[C@H](O)[C@H]1O	inactive
c1ccc2sc(SN3CCOCC3)nc2c1	inactive
Cc1c(N(C)C)c(=O)n(-c2ccccc2)n1C	inactive
CCCCCN(CCCOC)C(=O)C(CCC(=O)O)NC(=O)c1ccc(Cl)c(Cl)c1 (stereo not given)	inactive
CCNCCc1ccc(CN(CC)c2cc(OC)ccc2[C@@H]2CCc3cc(O)ccc3C2)cc1	2.95 µM (active)
Cc1ccc([N+](=O)[O-])cc1S(=O)(=O)N(C)/N=C/c1cnc2ccc(Br)cn12	16.4 nM (active) and 46.8 nM (active)
N=C(N)c1ccc2nc(-c3cc(CC(=O)N[C@@H](CC(=O)O)C(=O)O)cc(-c4cc(S(N)(=O)=O)ccc4O)c3O)[nH]c2c1	inactive
C#CC[C@H](c1nc2cc(Cl)ccc2c(=O)n1Nc1ccccc1)N(CCCN)C(=O)c1cccc(Cl)c1F	0.206 µM (active)
CC(=O)c1ccc(O)c(C(N)=O)c1	inactive
CC(C)Cc1ccc([C@@H](C)C(=O)NS(C)(=O)=O)cc1	inactive
COC1=C(OC)C(=O)C(C/C=C(\C)CC/C=C(\C)CC/C=C(\C)CC/C=C(/C)CC/C=C(\C)CC/C=C(\C)CC/C=C(\C)CC/C=C(\C)CC/C=C(\C)CCC=C(C)C)=C(C)C1=O	inactive

Test: Cellular viability qHTS for adrenocortical cancer (ACC) cell line SW-13 (AID 1963989); note: nearly all actives have a fitted effect of over 65% in size;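 for activity (max response): cells grown in serum-free medium with ITS supplement; % is set by controls: 0 for no effect and ±100 for the full control effect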
Details: SW-13 ACC cells viability, CellTiter-Glo, 48 h; activity (max response): stronger effect = lower value
Procedure, shortened: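 Luminescent ATP read-out (CellTiter-Glo, 20 min at room temperature) measured metabolically competent SW-13 cells after 48 h compound treatment. Final concentrations spanned up to 46 uM; bortezomib served as positive control.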

Compound	Potency	activity (max response)
O=C1Nc2nc(-c3c(O)cccc3OCC3CC3)cc([C@@H]3CCCNC3)c2CO1	22.4 µM (active)	
CO[C@@H]1[C@@H](OC)[C@H](C)[C@@](O)(CC(=O)O)O[C@H]1[C@H](C)[C@H]1O[C@@]2(CC[C@@](C)([C@H]3CC[C@@](C)([C@@H]4O[C@@H]([C@H]5O[C@](C)(O)[C@H](C)C[C@@H]5C)C[C@@H]4OC4C[C@H](OC)[C@@H](OC)[C@H](C)O4)O3)O2)C[C@H](O)[C@H]1C (stereo not given in full)	1.46 µM (active)	
COc1cc(C(=O)O)ccc1NC(=O)[C@@H]1N[C@@H](CC(C)(C)C)[C@](C#N)(c2ccc(Cl)cc2F)[C@H]1c1cccc(Cl)c1F		1.9% (inactive)
OCc1ccccc1O[C@@H]1O[C@H](CO)[C@@H](O)[C@H](O)[C@H]1O		-1.84% (inactive)
